Whole data set: some 8,300 sequences, median “log2 fold change of degron read counts, EGFP-low vs EGFP+ sorted cells (limma voom), compound-induced degradation” near -1.1, cut for the highest 2% near 3.2. The list comes from a sample in which the highest values are over-represented; it also holds similar and randomly drawn sequences.
Biological target: T1, CRBN, Q96SW2
T1 chain: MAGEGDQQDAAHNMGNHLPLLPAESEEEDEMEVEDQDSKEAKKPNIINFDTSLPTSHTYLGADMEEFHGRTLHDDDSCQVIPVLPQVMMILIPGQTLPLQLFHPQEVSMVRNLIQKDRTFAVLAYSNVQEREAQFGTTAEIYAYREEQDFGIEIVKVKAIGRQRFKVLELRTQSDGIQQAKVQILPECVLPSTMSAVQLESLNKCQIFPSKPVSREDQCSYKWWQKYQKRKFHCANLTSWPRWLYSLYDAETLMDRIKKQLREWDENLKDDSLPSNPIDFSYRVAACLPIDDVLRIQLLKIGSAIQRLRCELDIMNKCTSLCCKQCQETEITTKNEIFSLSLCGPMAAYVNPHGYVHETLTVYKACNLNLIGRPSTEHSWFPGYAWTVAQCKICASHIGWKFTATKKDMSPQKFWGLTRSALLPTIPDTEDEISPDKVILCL
Experiment: log2 fold change of degron read counts, EGFP-low vs EGFP+ sorted cells (limma voom), compound-induced degradation; higher = more compound-induced degradation of the degron-EGFP fusion; degrons are variants of IKZF1/3 zinc finger 2; compound dose not given here
Conditions: Jurkat, 18 h

[1] = compound: compound 19 (5-tert-butyl-thalidomide)
[2] = compound: compound 22 (5-morpholino-thalidomide)
[3] = compound: compound 33 (diphenyl IMiD analogue)
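Further: pooled lentiviral library of zinc finger degron-EGFP fusions in mCherry-positive Jurkat cells, FACS-sorted after compound exposure, with degron abundance counted by next-generation sequencing.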

Sequence	log2 fold change of degron read counts [1]	log2 fold change of degron read counts [2]	log2 fold change of degron read counts [3]	log2 fold change of degron read counts (compound: thalidomide)
FKCDVCGADFTQKGNLLRHIKL [46F_47K_49D_50V_52G_53A_54D_55F_67L_, Q9UKT9]	-2.97	-3.35	-3.54	-2.81
FFCEICGRYFTQKGNLLRHIKL [46F_47F_49E_50I_52G_53R_54Y_55F_67L_, Q9UKT9]	0.941	0.578	-0.864	-0.888
FKCNQCGRGFTQKGNLLRHIKL [46F_47K_49N_50Q_52G_53R_54G_55F_67L_, Q9UKT9]	-2.31	-2.82	-2.99	-2.64
FSCDQCGAAFTQKGNLLRHIKL [46F_47S_49D_50Q_52G_53A_54A_55F_67L_, Q9UKT9]	-0.624	-1.35	0.123	-2.08
FSCDICGAQFTQKGNLLRHIKL [46F_47S_49D_50I_52G_53A_54Q_55F_67L_, Q9UKT9]	1.74	1.52	0.198	0.0774
LTCPICGFNCTQKGNLLRHIKL [46L_47T_49P_50I_52G_53F_54N_55C_67L_, Q9UKT9]	-0.006	2.04	2.24	2.86
FSCEICGHYFTQKGNLLRHIKL [46F_47S_49E_50I_52G_53H_54Y_55F_67L_, Q9UKT9]	-2.13	-2.82	-2.44	-2.99
FLCEICGHLFTQKGNLLRHIKL [46F_47L_49E_50I_52G_53H_54L_55F_67L_, Q9UKT9]	-3.49	-2.55	-2.84	-2.4

Source: the supplement of paper PMC12645437, “Orthogonal IMiD-Degron Pairs Induce Selective Protein Degradation in Cells” (ACS Chemical Biology, 2025)
